According to PubChem BioAssay (NCATS):
Inconclusive results are not listed. For some of these results: Entries with a potency or affinity are not part of this list. Activity calls are given as the source filed them. Unless noted, the rule behind the calls is not given here.

How the values were obtained:
[1] = Ebola virus entry assay, green fluorescence channel
[2] = Ebola virus entry assay, blue channel fluorescence
[3] = Ebola virus entry assay, green channel fluorescence
[4] = Ebola virus entry assay, reporter ratio channel; Channel type: primary
[5] = Ebola virus entry assay, blue channel (ratio component)
[6] = Immunotoxin (HA22) sensitization/mitigation study. Vehicle arm (PBS) (AID 1159510); conditions: cancer cells viability with PBS vehicle (HA22 study); series mostly up to 46.1 µM; note: potency is the fitted concentration of half-maximal effect
[7] = Immunotoxin (SS1P) sensitization/mitigation study. Vehicle arm (DMEM) (AID 1159513); conditions: cell viability with vehicle (DMEM); series mostly up to 46.1 µM
[8] = qHTS assay for measurement of the activity of small molecule inhibitors on Zika virus induced Caspase-3 activity in human astrocytoma cells (AID 1224859; active = well fitted inhibition curve with a large enough effect;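 note: plate controls were ZIKV-infected untreated cells for no effect and uninfected cells for full effect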); conditions: SNB-19 ZIKV-induced caspase-3/7, luminescence, 6 h; series mostly up to 45.7 µM
Procedure, shortened: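 Caspase activation in ZIKV-infected SNB-19 cells (2 FFU/cell, 6 h) measured by Caspase-Glo 3/7 luminescence after 30 min RT; compound pre-incubated 1 h; normalised to uninfected and infected controls.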

[9] = Ebola virus entry assay, ratio channel
[10] = qHTS assay for measurement of the activity of small molecule inhibitors on Zika virus induced Caspase-3 activity in human iPSC derived neural progenitor cells (hNPCs) (AID 1224857; active = well fitted inhibition curve with a large enough effect; note: % of control where 0% means no effect; nearly all actives have a fitted effect of over 65% in size); conditions: hNPCs ZIKV-induced caspase-3/7, Caspase-Glo luminescence, 6 h; series mostly up to 45.7 µM
Procedure, shortened: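 Zika virus (2 FFU/cell) infection of human iPSC-derived NPCs, 6 h, following 1 h compound preincubation. Read-out: Caspase-Glo 3/7 luminescence.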

[11] = qHTS profiling of the MIPE4 collection as inhibitors of Plasmodium falciparum (3D7) proliferation (AID 743344);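 note: scaled between DMSO vehicle wells and 0.29 µM artemisinin as full inhibition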; conditions: P. falciparum 3D7 in erythrocytes, SYBR Green DNA fluorescence, 72 h; at 28.5 µM (top of the series)
Procedure, shortened: (§1)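 Parasite DNA was quantified by SYBR Green I fluorescence (ex 485, em 535 nm) after overnight lysis in saponin/Triton buffer at room temperature. Cultures at 0.3% parasitemia and 2.5% hematocrit were first exposed to compound for 72 h at 37 C; signals were normalised to artemisinin (0.29 uM) and vehicle wells.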

[12] = qHTS profiling of the MIPE4 collection as inhibitors of Plasmodium falciparum (DD2) proliferation (AID 743345); conditions: P. falciparum Dd2 in erythrocytes, SYBR Green DNA, 72 h; at 28.5 µM (top of the series)
Procedure, shortened: as §1

[13] = qHTS profiling of the MIPE4 collection as inhibitors of Plasmodium falciparum (DD2) proliferation (Rep 2) (AID 743346); conditions: P. falciparum Dd2 in erythrocytes, SYBR Green DNA, 72 h; at 28.5 µM (top of the series)
Procedure, shortened: as §1

[14] = qHTS profiling of the MIPE4 collection as inhibitors of Plasmodium falciparum (HB3) proliferation (AID 743347);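 note: plate controls were DMSO vehicle wells for no effect and artemisinin wells for full effect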; conditions: P. falciparum HB3 in erythrocytes, SYBR Green DNA, 72 h; at 28.5 µM (top of the series)
Procedure, shortened: as §1

[15] = High-throughput drug toxicity screening in the BPDCN cell line Gen2.2 (AID 1224824); conditions: Gen2.2 BPDCN cells; at 45.8 µM (top of the series);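 note: cells exposed to compounds for 48 h before reading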
Procedure, shortened: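 CellTiter-Glo luminescence after 48 h compound exposure of Gen2.2 cells; percent activity set with DMSO as 100% and bortezomib (9.2 uM final) as 0%. Cells seeded at 500 per well, RPMI + 10% FBS, 37 °C.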

[16] = High-throughput drug toxicity screening in the BPDCN cell line Cal-1 (AID 1224825); conditions: Cal-1 BPDCN cell viability, qHTS; at 45.8 µM (top of the series)
Procedure, shortened: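 CellTiter-Glo luminescence after 48 h compound exposure; percent activity scaled with DMSO as 100% and bortezomib (9.2 uM final) as 0%. Cal-1 cells seeded at 500/well in RPMI, 10% FBS, no phenol red.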

[17] = qHTS Screen of the MIPE 4.0 Collection Against Ewings Sarcoma (TC71) (AID 1259253; active = well fitted inhibition curve with a large enough effect;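 note: 100% = DMSO-treated cells and 0% = medium-only wells without cells; nearly all actives have a fitted effect of over 40% in size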); conditions: TC71 Ewing sarcoma viability, CellTiter-Glo, 48 h; series mostly up to 45.8 µM
Procedure, shortened: (§2)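 Dose series incubated 48 h with cells in RPMI plus 5% FBS, glutamine and penicillin/streptomycin; cell viability then quantified via CellTiter-Glo.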

[18] = qHTS Screen of the MIPE 4.0 Collection Against Ewings Sarcoma (EW8) (AID 1259255; active = well fitted inhibition curve with a large enough effect;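 note: 100% = DMSO-treated cells and 0% = medium-only wells without cells; nearly all actives have a fitted effect of over 35% in size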); conditions: EW8 Ewing sarcoma viability, CellTiter-Glo, 48 h; series mostly up to 45.8 µM
Procedure, shortened: as §2

[19] = qHTS Screen of the MIPE 4.0 Collection Against Ewings Sarcoma (TC32) (AID 1259256; active = well fitted inhibition curve with a large enough effect;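 note: 100% = DMSO-treated cells and 0% = medium-only wells without cells; nearly all actives have a fitted effect of over 45% in size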); conditions: TC32 Ewing sarcoma viability, CellTiter-Glo, 48 h; series mostly up to 45.8 µM
Procedure, shortened: as §2

[20] = qHTS Screen of the MIPE 4.0 Collection Against Ewings Sarcoma (RDES) (AID 1259252; active = well fitted inhibition curve with a large enough effect;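 note: 100% = DMSO-treated cells and 0% = medium-only wells without cells; nearly all actives have a fitted effect of over 35% in size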); conditions: RD-ES Ewing sarcoma viability, CellTiter-Glo, 48 h; series mostly up to 45.8 µM
Procedure, shortened: as §2
Throughout, for efficacy: 0% is about no effect.

C[C@]12CCC(=O)C=C1CC[C@@H]1[C@@H]2[C@@H](O)C[C@@]2(C)[C@H]1CC[C@]2(O)C(=O)CO
inactive: efficacy [1] 14.5% | outcome [2] | outcome [3] | outcome [4] | outcome [5] | outcome [7]
active: Potency [6] 0.296 µM

CCCCCCCCC(=O)NCc1ccc(O)c(OC)c1
inactive: efficacy [1] -29.4% | outcome [2] | outcome [3] | outcome [4] | outcome [5] | outcome [8]

Oc1ccc2[nH]cc(CCCCN3CC=C(c4ccccc4)CC3)c2c1
inactive: efficacy [1] 50.4% | outcome [8]
active: AC50 [2] 6.31 µM | AC50 [9] 8.91 µM | AC50 [4] 8.91 µM

O=c1n(Cl)c(=O)n(Cl)c(=O)n1Cl
inactive: efficacy [1] -11.8% | outcome [2] | outcome [3] | outcome [4] | outcome [5] | outcome [8]

ClC1=C(Cl)C2(Cl)C(CBr)CC1(Cl)C2(Cl)Cl (stereo unspecified)
inactive: efficacy [1] -23.9% | outcome [2] | outcome [4] | outcome [5] | outcome [8]

C=CCOC(Cn1ccnc1)c1ccc(Cl)cc1Cl (stereo unspecified)
active: AC50 [2] 39.8 µM | AC50 [4] 39.8 µM
inactive: efficacy [1] 85% | outcome [9] | outcome [8]

CCN(CC)C(C)C(=O)c1ccccc1 (stereo unspecified)
inactive: efficacy [1] 12% | outcome [2] | outcome [3] | outcome [4] | outcome [5] | Potency [10] | outcome [8]

Cc1ccc(N=CN(C)C=Nc2ccc(C)cc2C)c(C)c1
inactive: efficacy [1] -16% | outcome [2] | outcome [3] | outcome [4] | outcome [5] | Potency [10] | outcome [8]

CCOC(=O)NC(O)C(Cl)(Cl)Cl (stereo unspecified)
inactive: efficacy [1] 20.9% | outcome [2] | outcome [3] | outcome [4] | outcome [5] | Potency [10] | outcome [8]

C=CCc1cc(OC)c(O)c(C(=O)NCCO)c1
100%: growth, % of control [14]
125%: parasite growth, % of control (lower = inhibition) [13]
active: AC50 [2] 12.6 µM | AC50 [9] 22.4 µM | AC50 [4] 22.4 µM
40.8%: parasite growth remaining, % of DMSO control (lower = more inhibition) [12]
114%: parasite growth, % of DMSO control [11]
inactive: efficacy [1] -21.5%

CC(C)NCC(O)c1ccc(N)c(C#N)c1 (stereo unspecified)
inactive: efficacy [1] -19.3% | outcome [2] | outcome [3] | outcome [4] | outcome [5] | outcome [8]

CC(C)C(Br)C(=O)NC(N)=O (stereo unspecified)
inactive: efficacy [1] -26.9% | outcome [2] | outcome [3] | outcome [4] | outcome [5] | outcome [8]

C[N+]1(CCC(C(N)=O)(c2ccccc2)c2ccccc2)CCCCC1
inactive: efficacy [1] 21.3% | outcome [2] | outcome [3] | outcome [4] | outcome [5] | Potency [10] | outcome [8]

CCCC[N+]1(C)[C@@H]2CC(OC(=O)[C@H](CO)c3ccccc3)C[C@H]1[C@@H]1O[C@@H]12 (stereo partly specified)
inactive: efficacy [1] -24.1% | outcome [2] | outcome [3] | outcome [4] | outcome [5] | Potency [10] | outcome [8]

COc1cc(C[C@@H](C)N)c(OC)cc1C
active: AC50 [2] 35.5 µM | AC50 [4] 35.5 µM
inactive: efficacy [1] 32.9% | outcome [9] | outcome [8]

COc1ccc(C(=O)N2CCCC2=O)cc1
41.6%: viability (% of control) [16]
90.2%: parasite growth, % of DMSO control [11]
inactive: efficacy [1] -13.7% | outcome [2] | outcome [3] | outcome [4] | outcome [5] | outcome [8] | Potency [17] | Potency [18] | Potency [19]
19.7%: parasite growth remaining, % of DMSO control (lower = more inhibition) [12]
46.4%: cell viability, % of control (lower = more cytotoxic) [15]
128%: parasite growth, % of control (lower = inhibition) [13]
103%: growth, % of control [14]

c1ccc2c(c1)Sc1ccccc1N2CC1CN2CCC1CC2 (stereo unspecified)
active: AC50 [2] 5.01 µM | AC50 [9] 3.98 µM | AC50 [4] 3.98 µM
inactive: efficacy [1] -241% | outcome [8]

OC[C@@H](O)[C@H](O)[C@H](O)[C@@H](O)CO
inactive: efficacy [1] -17.3% | outcome [2] | outcome [3] | outcome [4] | outcome [5]

Cc1[nH]c(=O)c(C#N)cc1-c1ccc2nccn2c1
inactive: efficacy [1] -27% | outcome [2] | outcome [3] | outcome [4] | outcome [5] | Potency [6] | outcome [7]

C[C@@H]1CN(C2CCC(C#N)(c3ccc(F)cc3)CC2)CC[C@]1(C(=O)O)c1ccccc1 (stereo partly specified)
inactive: efficacy [1] 31.9% | outcome [2] | outcome [3] | outcome [4] | outcome [5] | Potency [10] | outcome [8]

Clc1ccc(C(OCCN2CCCCC2)c2ccccc2)cc1 (stereo unspecified)
active: AC50 [2] 14.1 µM | AC50 [9] 14.1 µM | AC50 [4] 14.1 µM
inactive: efficacy [1] 53.2% | outcome [8]

CN(C)[C@@H](CCOc1cccc2ccccc12)c1ccccc1
31.8%: parasite growth, % of control (lower = inhibition) [13]
active: AC50 [2] 7.08 µM | AC50 [9] 3.16 µM | AC50 [4] 3.16 µM
inactive: efficacy [1] -116%

CCC(=O)O[C@H]1CC[C@H]2[C@@H]3CCC4=CC(=O)CC[C@]4(C)[C@H]3CC[C@]12C
inactive: efficacy [1] -42.2% | outcome [2] | outcome [3] | outcome [4] | Potency [10] | outcome [8]

COC(=O)C1=CCCN(C)C1
47.2%: parasite growth, % of control (lower = inhibition) [13]
129%: viability (% of control) [16]
93%: growth, % of control [14]
75.8%: parasite growth, % of DMSO control [11]
inactive: efficacy [1] 26.3% | outcome [2] | outcome [3] | outcome [4] | outcome [5] | Potency [10] | outcome [8] | Potency [17]
166%: cell viability, % of control (lower = more cytotoxic) [15]
98.7%: parasite growth remaining, % of DMSO control (lower = more inhibition) [12]

O=C(O)c1nn(Cc2ccc(Cl)cc2Cl)c2ccccc12
101%: parasite growth, % of control (lower = inhibition) [13]
81.1%: growth, % of control [14]
98.4%: cell viability, % of control (lower = more cytotoxic) [15]
99.8%: parasite growth remaining, % of DMSO control (lower = more inhibition) [12]
inactive: efficacy [1] 44.2% | outcome [2] | outcome [3] | outcome [4] | outcome [5] | Potency [6] | outcome [7] | Potency [10] | outcome [8] | Potency [20] | Potency [17] | Potency [18]
95.1%: viability (% of control) [16]
75.4%: parasite growth, % of DMSO control [11]
